Screening data as filed in PubChem BioAssay.
HP1b binding inh: blocks HP1-beta chromodomain binding to methylated histone tails; AlphaScreen HP1-beta / biotin-H3K9me3 peptide binding; P83916; Potency, µM (series often up to 114 µM), for inactives: at the top dose activity change, negative = inhibition, hits mostly inhibitors; 390,000 compounds, 0.56% hits; also: nearly all actives have a fitted effect of over 70% in size
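Compound inhibition of the preformed complex between 50 nM HP1-beta and 50 nM biotinylated H3K9me3 peptide was read by AlphaScreen. Buffer was PBS pH 7.4 with 0.01% Tween-20. Incubations ran 30 min at room temperature, with 10 ug/mL donor/acceptor beads.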
L3MBTL1 block: blocks human L3MBTL1; AID 485360; Q9Y468; AlphaScreen L3MBTL1–H3K9me1 peptide binding; Potency, µM (highest dose often 57.1 µM), without a hit: at the highest dose activity, negative = inhibition, actives largely listed as inhibitors; 230,000 compounds, 0.66% hits; also: % is scaled to controls: 0 for no effect and ±100 for the full control effect; nearly all actives have a fitted effect of over 60% in size
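L3MBTL1 (50 nM) pre-complexed 30 min with biotinylated H3(1-15)K9me1 peptide (75 nM), then compounds added for 30 min at room temperature; AlphaScreen streptavidin donor/nickel chelate acceptor beads (10 ug/mL final) read after 30 min dark incubation.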
Sfp PPTase inh: Sfp phosphopantetheinyl transferase inhibition | Q9F4F7 | Biochemical Sfp PPTase activity, qHTS | Potency, µM, for inactives: largest response in the series, negative = inhibition, most hits filed as inhibitors | 310,000 compounds, 3.5% hits;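 also: the enzyme is Sfp with the accession as filed and its product quenches rhodamine fluorescence; 0% = enzyme reaction without inhibitor and -100% = no enzyme wells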
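After 15 min at room temperature with compound, 15 nM Sfp received 5 uM rhodamine-CoA plus 12.5 uM BHQ-2-ybbR (50 mM Hepes pH 7.6, 10 mM MgCl2). Rate came from the fluorescence difference over 30 min, ex 525/em 598 nm.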
BAZ2B block: inhibitors of human BAZ2B bromodomain; AID 504333; 360,000 compounds, 4.4% hits; Q9UIF8; Potency, µM (doses to about 114 µM), without a hit: at the highest dose activity change, negative = inhibition, actives largely listed as inhibitors; AlphaScreen BAZ2B-H3K14Ac peptide displacement; also: % is scaled to controls: 0 for no effect and ±100 for the full control effect; nearly all actives have a fitted effect of over 60% in size
Target sequence (Q9UIF8 whole entry, looked up): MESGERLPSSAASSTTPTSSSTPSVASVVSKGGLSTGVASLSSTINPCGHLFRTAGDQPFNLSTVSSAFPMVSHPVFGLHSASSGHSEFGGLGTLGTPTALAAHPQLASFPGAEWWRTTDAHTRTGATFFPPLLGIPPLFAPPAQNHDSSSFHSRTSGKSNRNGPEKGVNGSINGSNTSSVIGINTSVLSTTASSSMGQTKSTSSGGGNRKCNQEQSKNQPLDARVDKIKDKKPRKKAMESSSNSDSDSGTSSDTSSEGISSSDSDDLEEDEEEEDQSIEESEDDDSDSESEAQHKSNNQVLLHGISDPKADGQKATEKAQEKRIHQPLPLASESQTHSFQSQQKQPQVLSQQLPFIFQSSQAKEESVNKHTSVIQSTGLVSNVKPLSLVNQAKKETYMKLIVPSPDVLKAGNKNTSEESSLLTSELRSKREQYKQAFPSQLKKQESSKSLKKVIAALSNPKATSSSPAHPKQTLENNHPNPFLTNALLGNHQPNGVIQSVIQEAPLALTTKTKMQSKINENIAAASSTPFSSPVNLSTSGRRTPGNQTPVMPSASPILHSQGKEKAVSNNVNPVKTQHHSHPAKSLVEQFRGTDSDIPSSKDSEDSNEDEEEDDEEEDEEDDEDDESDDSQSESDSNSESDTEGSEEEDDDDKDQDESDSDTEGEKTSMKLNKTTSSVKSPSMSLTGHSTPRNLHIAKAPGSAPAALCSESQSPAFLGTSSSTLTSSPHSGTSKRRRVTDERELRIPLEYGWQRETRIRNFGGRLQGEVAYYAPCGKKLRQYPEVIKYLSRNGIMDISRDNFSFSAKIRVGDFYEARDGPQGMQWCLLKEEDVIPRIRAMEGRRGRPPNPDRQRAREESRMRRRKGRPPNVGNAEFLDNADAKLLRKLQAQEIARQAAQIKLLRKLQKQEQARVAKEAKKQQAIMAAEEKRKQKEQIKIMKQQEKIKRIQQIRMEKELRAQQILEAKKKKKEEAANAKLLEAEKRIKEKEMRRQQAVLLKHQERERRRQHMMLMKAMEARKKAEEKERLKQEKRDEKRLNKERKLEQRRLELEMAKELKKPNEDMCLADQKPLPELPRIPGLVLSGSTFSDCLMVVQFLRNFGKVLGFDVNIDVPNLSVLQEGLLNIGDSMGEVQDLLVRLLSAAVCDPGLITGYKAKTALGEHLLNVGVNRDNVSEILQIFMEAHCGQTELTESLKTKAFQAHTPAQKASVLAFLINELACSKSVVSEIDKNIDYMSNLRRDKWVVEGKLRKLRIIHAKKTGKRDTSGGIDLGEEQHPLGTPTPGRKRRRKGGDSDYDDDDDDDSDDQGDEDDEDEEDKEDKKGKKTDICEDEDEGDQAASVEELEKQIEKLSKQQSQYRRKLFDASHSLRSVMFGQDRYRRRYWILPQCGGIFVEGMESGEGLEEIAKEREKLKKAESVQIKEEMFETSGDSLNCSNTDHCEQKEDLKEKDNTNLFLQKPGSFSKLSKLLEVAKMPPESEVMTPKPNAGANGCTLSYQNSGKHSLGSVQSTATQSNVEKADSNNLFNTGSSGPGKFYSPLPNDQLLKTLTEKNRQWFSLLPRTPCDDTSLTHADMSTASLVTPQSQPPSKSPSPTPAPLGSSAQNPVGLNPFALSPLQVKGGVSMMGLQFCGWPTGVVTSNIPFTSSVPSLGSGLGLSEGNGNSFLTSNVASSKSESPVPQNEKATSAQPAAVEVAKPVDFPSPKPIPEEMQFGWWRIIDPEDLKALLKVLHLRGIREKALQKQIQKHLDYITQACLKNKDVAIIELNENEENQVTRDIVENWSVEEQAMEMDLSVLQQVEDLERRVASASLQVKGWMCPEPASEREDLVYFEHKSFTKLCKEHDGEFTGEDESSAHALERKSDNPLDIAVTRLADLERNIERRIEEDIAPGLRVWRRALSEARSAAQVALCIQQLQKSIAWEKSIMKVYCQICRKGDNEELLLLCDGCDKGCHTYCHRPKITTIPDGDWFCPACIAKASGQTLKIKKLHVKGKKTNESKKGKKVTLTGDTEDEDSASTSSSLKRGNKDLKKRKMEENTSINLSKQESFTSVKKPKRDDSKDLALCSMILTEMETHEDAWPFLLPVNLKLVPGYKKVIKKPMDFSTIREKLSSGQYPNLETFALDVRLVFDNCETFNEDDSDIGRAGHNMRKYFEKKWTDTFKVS
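Inhibition is scored as reduced AlphaScreen emission. The BAZ2B/b-H3(5-23)K14Ac complex (50 nM each) in PBS pH 7.4, 0.01% Tween-20 meets compound (up to 110 uM) for 30 min at RT before bead addition.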
G9a block: inhibitors of human histone lysine methyltransferase G9a; Q96KQ7; G9a H3K9 monomethylation, AlphaScreen, 2 h; Potency, µM (series often up to 102 µM), without a hit: top-dose activity, negative = inhibition, most hits filed as inhibitors; 350,000 compounds, 8.8% hits; AID 504332; also: % is scaled to controls: 0 for no effect and ±100 for the full control effect; nearly all actives have a fitted effect of over 75% in size
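Step 1: enzyme (final 20 nM) with compound, 15 min RT. Step 2: substrate peptide 500 nM and SAM 20 uM, 2 h RT. Step 3: anti-H3K9me1 antibody and AlphaScreen beads, 10 min, then plate read.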
JMJD2A Tudor: inhibitors of human JMJD2A Tudor domain. O75164. AlphaScreen JMJD2A-Tudor / H3K4me3 peptide binding. Potency, µM (top dose mostly 114 µM), for the others: at the highest dose activity change, negative = inhibition, actives largely listed as inhibitors. 390,000 compounds, 4.4% hits. AID 504339; also: % is scaled to controls: 0 for no effect and ±100 for the full control effect; nearly all actives have a fitted effect of over 50% in size
* hit, by the source's call; ? = inconclusive; · = no result shown; [ ] = another dose, or the depositor's remark. Compounds with a hit are over-represented: about 12% of the library has one in this group of screens. Calls follow the shape of the dose curve; as a rule, active = well fitted curve in the direction sought with a large enough effect; inconclusive = small, poorly fitted or top-dose-only effect, or another doubt; inactive = no such curve, though single readings can be large; an effect the other way counts as inactive or inconclusive. Potency is read from the fitted curve at half-maximal effect.

SMILES | HP1b binding inh | L3MBTL1 block | Sfp PPTase inh | BAZ2B block | G9a block | JMJD2A Tudor
CCCCOC(=O)Sc1nc2ccccc2o1 | 19.0% | -1.2% | 39.8µM* | 24.6% | 25.1µM* | 10.5%
Cc1ccc(C(=O)NC(=S)N2CCN(C)CC2)cc1 | 7.5% | · | -2.0% | ? | 32.4%[2.33 µM] | -16.7%
COc1cccc(NC(=O)CSc2ccc(-c3sc(C)nc3C)nn2)c1 | 3.3% | · | -8.4% | -3.1% | 14.4% | -13.2%
C=C(C)[C@]12C[C@@H](C)[C@@]34OC(Cc5ccccc5)(O[C@@H]1[C@@H]3C=C(COC(=O)Cc1cc(OC)c(O)cc1I)C[C@]1(O)C(=O)C(C)=C[C@@H]41)O2 | · | · | 15.8% | · | 21.9%[59 µM] | ·
CC(=O)c1ccc(N2C(=NC(=O)C3CCCCC3)SC3CS(=O)(=O)CC32)cc1 (centres undefined) | 48.5% | · | 21.8% | -19.5% | 5.5% | -2.3%
Cc1c(C)n(CC(O)CNCCO)c2ccccc12 (centres undefined) | ? | 4.3% | 10.1% | 44.7µM* | 8.91µM* | 12.6µM*
CC(=O)Nc1ccc(SCC(=O)Nc2cc(C)on2)cc1 | 46.2% | -13.2% | ? | 5.4% | 44.7µM* | 0.3%
CCC(CC)C(=O)Nc1ccc(OCc2cc(=O)n3ccc(C)cc3n2)cc1 | 29.4%[57 µM] | · | · | 8.6% | -33.9%[59 µM] | 4.5%
Cc1ccc[n+](/C(C(=S)NCc2ccco2)=C(/[O-])c2ccccc2Cl)c1 | 1.0% | · | 44.7µM* | 1.9% | ? | 12.7%
CCc1nnc(NC(=O)c2ccc(COc3ccccc3C)o2)s1 | -2.0% | · | 11.6% | -10.1% | 9.2% | -22.9%
Cc1ccc(N2CC(C(=O)Nc3nnc(SCC(=O)NCC4CCCO4)s3)CC2=O)cc1C (centres undefined) | 38.6% | · | -9.4% | -7.0% | 39.8µM* | -2.9%
C=CCOC(=O)/C=C/C(=O)NC(N)=O | 17.8µM* | · | 20µM* | -0.2% | 8.91µM* | ?
COc1cc(OC)cc(-c2nnc(SCc3ccc(C(=O)O)cc3)o2)c1 | 10.5% | 7.7% | 50.1µM* | 5.1% | 39.8µM* | -24.1%
Cc1cccnc1Nc1nc(-c2ccc(O)cc2O)cs1 | -33.9% | -7.3% | 44.7µM* | ? | 6.31µM* | 14.1µM*
O=C1C(NS(=O)(=O)c2cccs2)=C(N2CCN(Cc3ccccc3)CC2)C(=O)c2ccccc21 | 15.8µM* | ? | 6.1% | 12.6µM* | 12.6µM* | 14.1µM*
COc1cccc(CNc2ccc(F)c(Cl)c2)c1O | 19.2% | 0.0% | 18.5% | -2.5% | 10.5% | ?
C/C(=N\NC(=O)c1cccs1)c1cccnc1 | -10.2% | · | 11.4% | · | -8.0% | 17.8µM*
CCOC(=O)c1c(NC(=O)C(Sc2ccccc2)c2ccccc2)sc(C(N)=O)c1C (centres undefined) | 22.2% | -6.2% | -6.7% | 10.9% | 7.94µM* | -6.3%
NC[C@](O)(CS(=O)(=O)O)c1ccc(Cl)cc1 | · | · | -2.1% | · | · | ·
Cc1cc(-c2nsc(=O)o2)c(S(C)(=O)=O)s1 | ? | -5.8% | -83.9% | 0.5% | 2µM* | ?
COCCNC(=O)c1cc2ncc(Br)cn2n1 | 28.1% | · | 4.1% | -1.7% | 1.8%[59 µM] | 0.0%
CCCCn1c(N)c(N(CC(C)C)C(=O)CSCC(=O)Nc2cccc(C)c2)c(=O)[nH]c1=O | 11.8% | 6.8% | · | -5.6% | -10.8% | -11.7%
CCc1cc(C(=O)N(CCCOC)c2c(N)n(Cc3ccccc3)c(=O)[nH]c2=O)sc1C | 38.2% | 2.6% | · | 6.6% | 12.6µM* | -2.4%
CCOc1ccccc1CNC(=O)CN1C(=O)c2cccnc2Oc2ccc(Cl)cc21 | 26.6% | · | · | 0.4% | -4.8%[59 µM] | -4.3%
O=S(=O)(c1cccc(C(F)(F)F)c1)N1CCC(c2cc(-c3cccc4ccccc34)n[nH]2)CC1 | -0.9% | -4.0% | 11.6% | ? | -11.0%[12.7 µM] | 39.8µM*
SMILES | HP1b binding inh | L3MBTL1 block | Sfp PPTase inh | BAZ2B block | G9a block | JMJD2A Tudor
O=C(NCc1cccnc1)c1cc(-c2ccco2)on1 | 23.1% | -8.8% | ? | -33.9% | 39.8µM* | -8.3%
CC(OC(=O)Cc1ccc(Br)cc1)C(=O)NC1CCCC1 (centres undefined) | 20.4% | 12.7% | · | · | · | -3.5%
Nc1nc(Nc2ccccc2)sc1C(=O)c1ccccc1 | ? | · | -4.0% | 39.8µM* | 44.7µM* | ?
Cc1nc2c(Cl)cccc2[nH]1 | 18.1% | · | 17.7% | 6.7% | 56.2µM* | 13.2%
S=C(Nc1ccccc1Cl)NC1CC2CCCC(C1)N2C1CC1 (centres undefined) | 63.6% | 3.5% | -3.2% | -11.1% | -38.0% | -7.5%
Oc1ccccc1C=NN=C1c2ccccc2-c2ccccc21 | 44.7µM* | · | · | · | · | 15.8µM*
Cc1cccc(NC(=S)NCc2ccco2)c1C | 8.3% | -5.7% | 5.9% | -30.1% | ? | -20.5%
Cc1ccc(NC(=O)CN2C(=O)N/C(=C/c3ccc4c(c3)OCCO4)C2=O)cc1 | 2.9% | · | 0.9% | 0.8% | 19.7% | -7.9%
CC(C)N1C(=O)CC(Nc2cccc3cccc(N)c23)C1=O (centres undefined) | -23.1% | -18.9% | -11.1% | ? | 44.7µM* | ?
N#CC1=C(SCc2ccccc2)NC2=C(C(=O)CCC2)C1c1ccc2c(c1)OCO2 (centres undefined) | -1.9% | -17.4% | ? | -38.0% | 3.6%[2.33 µM] | 44.7µM*
COC(=O)c1c(NC(=O)c2ccccc2F)sc(C(=O)N2CCOCC2)c1C | 25.4% | · | 9.9% | -3.9% | 14.2% | 4.8%
CCOC(=O)N1CCN(C(=O)COC(=O)C2CCN(S(=O)(=O)c3c(C)c(C)cc(C)c3C)CC2)CC1 | 3.1% | 2.9% | · | 0.7% | -3.6% | -26.2%
O=C(CSc1nnc(-c2ccncc2)o1)c1cccc([N+](=O)[O-])c1 | -7.0% | -3.3% | 17.5% | -20.3% | 33.4%[12.7 µM] | -22.3%
CCC(=O)c1ccc(OCC(=O)Nc2nc(C)cs2)cc1 | 24.7% | -7.6% | · | · | · | -14.4%
COc1ccc(C(c2nnnn2C(C)(C)C)N2CCN(c3nc4ccccc4s3)CC2)cc1 (centres undefined) | 23.5% | -3.1% | 9.1% | -13.5% | -40.7%[59 µM] | -17.2%
COc1cc(S(=O)(=O)NCc2ccccc2)ccc1-n1cnnn1 | 34.1% | · | 16.7% | 2.4% | 18.6% | 4.2%
CN(Cc1ccc(Cl)c(Cl)c1)C(=O)CN1C(=O)NC2(CCCC2)C1=O | 27.5% | 5.3% | · | -1.1% | ? | -6.2%
CCOC(=O)C1=C(C)N=c2sc(=C(C)C)c(=O)n2C1c1ccc(N(C)C)cc1 (centres undefined) | -8.8% | · | · | · | · | 89.1µM*
CC(=O)c1ccc(S(=O)(=O)NCCC(=O)NC2CCN(Cc3ccccc3)CC2)cc1 | 14.1µM* | 0.5% | · | · | · | 4.47µM*
